Assay results reported in PubChem BioAssay (NCATS).
Inconclusive results are not listed. The source made the active and inactive calls. Calls come from the whole dose curve; as a rule, active = well fitted curve in the direction sought with a large enough effect; inconclusive = small, poorly fitted or top-dose-only effect, or another doubt; inactive = no such curve, though single readings can be large; an effect the other way counts as inactive or inconclusive.

How the values were obtained:
[1] = qHTS to identify inhibitors of the type 1 interferon - major histocompatibility complex class I in skeletal muscle: primary screen against the NCATS Pharmaceutical Collection (AID 1347407);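 note: luminescence of HiBiT knocked into endogenous HLA-B as interferon-induced MHC class I level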
Method in brief: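 Immortalized human myoblasts (C25cl48) with HiBiT knocked into endogenous HLA-B*08:01 were stimulated with 4.0 ng/ml IFN-beta and treated with compounds ([…] top 46 uM) for 24 hrs at 37 C. HiBiT lytic luminescence read.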

[2] = molecular target: Protein phosphatase 1D (Homo sapiens) (UniProt O15297); assay: RapidFire Mass Spectrometry qHTS Assay for Modulators of WT P53-Induced Phosphatase 1 (WIP1) (AID 1347424);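 note: amount of dephosphorylated VEPPL-S-QETFS peptide product formed by WIP1; series mostly up to about 63 µM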
Method in brief: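 10 nM WIP1 + cpd, 1 h RT; + 2 uM VEPPL-pS-QETFS, 5 min RT; stop 0.5% formic acid; labelled product standard 1 uM; RapidFire MS. Buffer 50 mM Tris pH 7.5, 30 mM MgCl2, 1 mM TCEP.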

[3] = molecular target: Protein phosphatase 1D (Homo sapiens) (UniProt O15297); assay: Rhodamine-PBP qHTS Assay for Modulators of WT P53-Induced Phosphatase 1 (WIP1) (AID 1347425)
Method in brief: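 Read-out: Rhodamine-PBP fluorescence (ex 525/em 598 nm) for released Pi, read each minute for 11 min after adding 10 uM VEPPL-pS-QETFS; signal taken as f1 minus pre-substrate f0. Enzyme 5 nM WIP1 with 1 hr room-temperature compound preincubation.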

[4] = Primary qHTS for inhibitors of La Crosse Virus (LACV) - induced cell death in SH-SY5Y cells (AID 1508616);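 note: top concentration of the series differs between compounds; higher means more rescue of cells from virus-induced death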
Method in brief: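 Readout was luminescence from ATPLite 1step added after a 6-day LACV infection (0.01 MOI) of SH-SY5Y cells that had received pin-transferred compound 24 hr after seeding.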

[5] = molecular target: Calcium and integrin-binding protein 1 (Homo sapiens) (UniProt Q99828); assay: Primary qHTS for Identification of Calcium Integrin Binding Protein 1 (CIB1) Competitor (AID 1508620);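 note: GST tagged CIB1 binding a fluorescein labelled alphaIIb integrin peptide tracer; top concentration of the series differs between compounds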
Method in brief: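 CIB1-GST (1 uM final) and compound incubated 15 min at room temperature before adding FITC-alphaIIb peptide tracer (100 nM final). Competition for binding read by fluorescence polarization (ex 480, em 540) after another 15 min at room temperature.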

[6] = Counterscreen qHTS for small molecule stabilizers of the endoplasmic reticulum resident proteome: GLuc-NoTag assay (AID 1508627);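 note: SH-SY5Y cells given compound then 100 nM thapsigargin to empty ER calcium; series mostly up to about 76 µM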
Method in brief: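 Luminescence of Gaussia luciferase secreted into the medium (coelenterazine, 0.07x final, unlysed cells) was the read-out. Human SH-SY5Y neuroblastoma cells constitutively secreting untagged GLuc received compound for 19 h, then 100 nM thapsigargin for 4 h.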

Measured: Potency

Chain of Calcium and integrin-binding protein 1 (Homo sapiens) (Q99828 whole entry, looked up): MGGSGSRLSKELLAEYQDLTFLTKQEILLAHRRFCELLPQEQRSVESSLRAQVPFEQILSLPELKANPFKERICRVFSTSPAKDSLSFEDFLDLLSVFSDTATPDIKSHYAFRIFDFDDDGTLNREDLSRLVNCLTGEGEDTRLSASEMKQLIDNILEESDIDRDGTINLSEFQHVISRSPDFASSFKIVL
Chain of Protein phosphatase 1D (Homo sapiens) (O15297 whole entry, looked up): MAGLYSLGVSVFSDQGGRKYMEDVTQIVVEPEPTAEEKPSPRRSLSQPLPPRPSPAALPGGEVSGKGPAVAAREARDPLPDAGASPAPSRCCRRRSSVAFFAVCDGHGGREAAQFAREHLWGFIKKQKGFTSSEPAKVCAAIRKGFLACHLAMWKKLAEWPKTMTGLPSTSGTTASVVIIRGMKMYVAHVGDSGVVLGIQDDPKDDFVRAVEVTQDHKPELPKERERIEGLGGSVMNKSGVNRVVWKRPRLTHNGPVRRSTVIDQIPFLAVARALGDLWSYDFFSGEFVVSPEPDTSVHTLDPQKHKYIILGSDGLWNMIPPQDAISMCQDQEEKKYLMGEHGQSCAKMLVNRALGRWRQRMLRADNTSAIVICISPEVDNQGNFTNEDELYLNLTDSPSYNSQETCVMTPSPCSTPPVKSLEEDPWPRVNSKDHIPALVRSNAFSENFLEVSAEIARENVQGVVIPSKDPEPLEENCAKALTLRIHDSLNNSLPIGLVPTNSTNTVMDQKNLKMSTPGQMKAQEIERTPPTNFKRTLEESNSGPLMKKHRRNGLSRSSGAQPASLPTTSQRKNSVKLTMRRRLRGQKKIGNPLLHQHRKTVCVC

COc1cc2c(cc1OC)CN(C(=O)[C@H](C)N[C@@H](CCc1ccccc1)C(=O)O)[C@H](C(=O)O)C2
not listed: [6]
inactive: all other assays above

Cc1cccc(N(C)C(=S)Oc2ccc3c(c2)C2CCC3C2)c1 (configuration not stated)
not listed: [6]
inactive: all other assays above

CCOC(=O)C(O)c1ccccc1 (configuration not stated)
not listed: [6]
inactive: all other assays above

CCN1CCCC1CN (configuration not stated)
not listed: [6]
inactive: all other assays above

CCC1(c2cnc[nH]2)Cc2ccccc2C1
not listed: [6]
inactive: all other assays above

COc1ccc2nc(SCc3ncc(C)c(OC)c3C)[nH]c2c1
not listed: [6]
inactive: all other assays above

Cc1cccc(OCC(O)CNC(C)(C)C)c1C (configuration not stated)
not listed: [6]
inactive: all other assays above

CCCC(CCC)(C(=O)OCC)C(=O)OCC
not listed: [6]
inactive: all other assays above

CC(C)NC(=O)c1ccc(C=O)cc1
not listed: [6]
inactive: all other assays above

CC(C)C(=O)Nc1cccc(C(F)(F)F)c1
not listed: [6]
inactive: all other assays above

Nc1nnnn1-c1ccccc1
not listed: [6]
inactive: all other assays above

C/C(=N\O)[C@@H](C)NCC(C)(C)CN[C@H](C)/C(C)=N/O
not listed: [6]
inactive: all other assays above

CC(CCc1ccc2c(c1)OCO2)NN (configuration not stated)
not listed: [6]
inactive: all other assays above

CCOc1c(N2CCOCC2)cnn(C)c1=O
not listed: [6]
inactive: all other assays above

Cc1nc([N+](=O)[O-])cn1-c1ccc([N+](=O)[O-])cc1
not listed: [6]
inactive: all other assays above

CCN(CC)C(=O)C1CN2CCc3cc(OC)c(OC)cc3C2CC1OC(C)=O (configuration not stated)
not listed: [6]
inactive: all other assays above

CNC(=O)c1cnn(-c2nc(N)c3ncn([C@@H]4O[C@H](CO)[C@@H](O)[C@H]4O)c3n2)c1
not listed: [6]
inactive: all other assays above

CC(=O)Nc1c(I)c(NC(C)=O)c(I)c(C(=O)O)c1I
not listed: [6]
inactive: all other assays above

CCC(=O)Oc1ccc2c(c1)CC[C@@H]1[C@@H]2CC[C@@]2(C)[C@H]1C[C@@H](OC(=O)CC)[C@@H]2OC(=O)CC
not listed: [6]
inactive: all other assays above

CCN(CC)CC(=O)Oc1ccc(NC(C)=O)cc1
not listed: [6]
inactive: all other assays above

CCCc1c2oc(C(=O)O)cc(=O)c2cc2c(=O)cc(C(=O)O)n(CC)c12
not listed: [6]
inactive: all other assays above

O=C(C1CCCCC1)N1CC(=O)N2CCCc3ccccc3C2C1 (configuration not stated)
not listed: [6]
inactive: all other assays above

O=C(O)Cn1cnnn1
inactive: all assays above

CCOc1ncc(F)c(=O)[nH]1
inactive: all assays above

C[C@H]1C[C@H](O)c2ccsc2S1(=O)=O
inactive: all assays above

O=C(c1ccccc1)c1ccccc1
inactive: [1] | [2] | [3] | [5]

C=C(C)C(=O)OCC(O)CO (configuration not stated)
inactive: [1] | [2] | [3] | [5]

CC(C)C[C@@H]1[C@H](c2ccccc2)OC(=O)N1CCCN1CCCCCC1
inactive: all assays above

Cc1onc(-c2ccccc2)c1C(=O)Cl
inactive: all assays above

COc1cc(/C=C/C(N)=O)cc(OC)c1OC
inactive: [1] | [2] | [3] | [5]

O=C(O)CCC(=O)OC[C@@H](NC(=O)C(Cl)Cl)[C@H](O)c1ccc([N+](=O)[O-])cc1
not listed: [6]
inactive: all other assays above

O=C1CC(c2ccc(Cl)cc2)CC(=O)N1
inactive: all assays above

Nc1ccc2c(c1)CN1C(=O)c3ccccc3C1=N2
inactive: [1] | [2] | [3] | [5]
